Assays:
Experiment in all cases: pooled miR-30 sensor sort-seq; sequence = guide strand
Conditions in all cases: shRNA
DHX35 = biological target: DHX35
DHPS = biological target: DHPS
DHCR7 = biological target: DHCR7
DNAJC13 = biological target: DNAJC13
DNMT3L = biological target: DNMT3L
DPRX = biological target: DPRX
EDF1 = biological target: EDF1
EDDM3B = biological target: EDDM3B
ECH1 = biological target: ECH1
EEF1B2 = biological target: EEF1B2
EFCAB6 = biological target: EFCAB6

TAACACAAAACAGCGCACGAGT
sensor-assay potency score (higher = more potent) (DHX35): -0.967

TACGTCCACCATGTTGTGCTGC
sensor-assay potency score (higher = more potent) (DHPS): -0.635

TGATGTAAACAGCGTAGTCGGC
sensor-assay potency score (higher = more potent) (DHPS): -0.353

TGTGTTGATGTAAACAGCGTAG
sensor-assay potency score (higher = more potent) (DHPS): -0.876

TAATACACGGACTCTGGGTTGT
sensor-assay potency score (higher = more potent) (DHPS): -0.152

TTCCAGCTTCTTCTCGATCATG
sensor-assay potency score (higher = more potent) (DHPS): -1.22

ATAAGGGTTGTAAACAACCGTT
sensor-assay potency score (higher = more potent) (DHX35): -1.1

TCAATGGTCTTCAGGTACCAGG
sensor-assay potency score (higher = more potent) (DHCR7): -1.35

TTGAAGTCAAACCACTTCCCGA
sensor-assay potency score (higher = more potent) (DHCR7): -0.639

TATCTTGTCCTTTTGTCTCTTC
sensor-assay potency score (higher = more potent) (DNAJC13): 0.492

TATGCAATAAGATCTCTGCCTG
sensor-assay potency score (higher = more potent) (DNMT3L): -0.0706

TTTTGATGAATATGCTTGCATT
sensor-assay potency score (higher = more potent) (DPRX): -1.14

TCTTGGTAATAGAATGTTGTTT
sensor-assay potency score (higher = more potent) (EDF1): -1.13

TTGCGCAGCACCGTCACCGTGT
sensor-assay potency score (higher = more potent) (EDF1): -0.348

TGCAGCTCCTCTGTCTCCCGGT
sensor-assay potency score (higher = more potent) (EDF1): -0.285

ATATGCTCGATTTTGTACCATG
sensor-assay potency score (higher = more potent) (EDDM3B): -1.24

TATGCTATCAACATACCCGTCC
sensor-assay potency score (higher = more potent) (EDDM3B): 0.462

TGTTCTTGGTAATAGAATGTTG
sensor-assay potency score (higher = more potent) (EDF1): -1.17

TCTTGTTGAAGCACTCTACCAT
sensor-assay potency score (higher = more potent) (ECH1): 0.331

TTGTTCATGGCATTCCTCTTGT
sensor-assay potency score (higher = more potent) (ECH1): 0.382

TTGGGCTGCAGGATGTCCGAAG
sensor-assay potency score (higher = more potent) (ECH1): -0.857

ATTTCTTGGAAGTCTCCACATC
sensor-assay potency score (higher = more potent) (EDF1): -1.38

TTGGACTTAAGTAGTGCTGTTT
sensor-assay potency score (higher = more potent) (EDDM3B): -0.357

TCAATGTAGTTGAAGCTCCTGC
sensor-assay potency score (higher = more potent) (EDDM3B): 0.357

TTCTGCGCAGACGTCACACGAA
sensor-assay potency score (higher = more potent) (ECH1): -0.688

AATAGAATGTTGTTTGTTCTGG
sensor-assay potency score (higher = more potent) (EDF1): -0.0468

TATCTGTTCCAACTTTATCATC
sensor-assay potency score (higher = more potent) (EEF1B2): -1.68

ATCTTTAGGTCTTCTATGCTAT
sensor-assay potency score (higher = more potent) (EDDM3B): -0.978

TAGAAAGCACTGAATACTCTAC
sensor-assay potency score (higher = more potent) (EDDM3B): -0.181

TTGGAGCCTGTCAGTCGCCGGG
sensor-assay potency score (higher = more potent) (ECH1): -1.13

TTTGAGAGGATTCTGGACCCAT
sensor-assay potency score (higher = more potent) (EDDM3B): 0.578

TTTGACAGCAGGAATGGGCTGG
sensor-assay potency score (higher = more potent) (EDF1): 0.46

TCATAGTCCGCGATCACCTGTG
sensor-assay potency score (higher = more potent) (EDF1): 0.11

TATATCGAAATTCTTCTCTTGT
sensor-assay potency score (higher = more potent) (EFCAB6): 0.825

TTTCCAATGTCCTTTCCCCGGA
sensor-assay potency score (higher = more potent) (EDF1): -0.772

TTGAAGGTCTCCTGGTATCGAG
sensor-assay potency score (higher = more potent) (ECH1): -0.974

Reference: the OligoGym collection
